Key:
Experiment in all cases: log2 ratio of Biotin-Ahx-Ub-VS probe labelling (fragment/DMSO); higher = less target engagement (more negative = stronger competition), active = hit call of the paper (q ≤ 0.05, log2 ratio ≤ -1)
Details in all cases: compound concentration: 200 uM; treatment time: 3 h
USP34 = USP34 (UniProt Q70CQ2)
Method in brief: (§1)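 The table lists average log2 ratios of fragment over vehicle, from an unpaired t-test on global-median-normalised Spectronaut label-free quantities. Proteins with ≥2 unique peptides were used. Samples were HEK293T lysate (495 µg) treated in triplicate with fragment at 200 µM or vehicle for 3 h, then with Biotin-Ahx-Ub-VS (0.5 µM final) for 1 h, with labelled DUBs NeutrAvidin-enriched and run by diaPASEF LC-MS/MS.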

USP36 = biological target: T1, USP36 (UniProt Q9P275)
T1 sequence (whole entry): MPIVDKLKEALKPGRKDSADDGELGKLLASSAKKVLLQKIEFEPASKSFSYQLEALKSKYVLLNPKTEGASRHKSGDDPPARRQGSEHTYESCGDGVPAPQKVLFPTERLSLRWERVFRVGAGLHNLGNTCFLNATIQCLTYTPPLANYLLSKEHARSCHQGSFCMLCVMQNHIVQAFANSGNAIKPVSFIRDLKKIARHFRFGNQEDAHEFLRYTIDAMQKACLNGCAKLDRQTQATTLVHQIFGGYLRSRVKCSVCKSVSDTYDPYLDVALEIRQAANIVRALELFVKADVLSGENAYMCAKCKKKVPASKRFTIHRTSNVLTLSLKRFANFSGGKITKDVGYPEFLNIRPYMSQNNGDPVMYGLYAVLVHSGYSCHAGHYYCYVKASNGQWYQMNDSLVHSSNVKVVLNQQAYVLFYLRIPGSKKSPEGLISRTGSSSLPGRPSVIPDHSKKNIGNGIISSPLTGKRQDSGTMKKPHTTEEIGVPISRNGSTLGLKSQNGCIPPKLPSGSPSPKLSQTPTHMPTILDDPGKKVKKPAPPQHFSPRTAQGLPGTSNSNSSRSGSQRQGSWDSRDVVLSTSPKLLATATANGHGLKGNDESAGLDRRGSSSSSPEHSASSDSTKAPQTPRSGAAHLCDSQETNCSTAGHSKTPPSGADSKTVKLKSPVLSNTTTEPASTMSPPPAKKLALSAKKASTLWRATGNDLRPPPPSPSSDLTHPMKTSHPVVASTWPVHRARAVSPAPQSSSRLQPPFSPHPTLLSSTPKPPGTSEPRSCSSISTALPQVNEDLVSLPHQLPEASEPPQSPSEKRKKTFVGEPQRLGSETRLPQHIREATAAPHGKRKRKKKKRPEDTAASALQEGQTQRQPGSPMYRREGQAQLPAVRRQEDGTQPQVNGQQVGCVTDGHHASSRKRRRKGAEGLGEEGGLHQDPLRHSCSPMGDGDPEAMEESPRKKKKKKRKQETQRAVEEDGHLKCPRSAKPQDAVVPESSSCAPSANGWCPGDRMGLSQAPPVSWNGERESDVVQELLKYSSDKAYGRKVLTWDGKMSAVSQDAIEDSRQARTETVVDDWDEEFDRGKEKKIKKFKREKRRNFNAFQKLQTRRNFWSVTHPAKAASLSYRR
Method in brief: as §1

USP38 = biological target: T2, USP38 (UniProt Q8NB14)
T2 sequence (whole entry): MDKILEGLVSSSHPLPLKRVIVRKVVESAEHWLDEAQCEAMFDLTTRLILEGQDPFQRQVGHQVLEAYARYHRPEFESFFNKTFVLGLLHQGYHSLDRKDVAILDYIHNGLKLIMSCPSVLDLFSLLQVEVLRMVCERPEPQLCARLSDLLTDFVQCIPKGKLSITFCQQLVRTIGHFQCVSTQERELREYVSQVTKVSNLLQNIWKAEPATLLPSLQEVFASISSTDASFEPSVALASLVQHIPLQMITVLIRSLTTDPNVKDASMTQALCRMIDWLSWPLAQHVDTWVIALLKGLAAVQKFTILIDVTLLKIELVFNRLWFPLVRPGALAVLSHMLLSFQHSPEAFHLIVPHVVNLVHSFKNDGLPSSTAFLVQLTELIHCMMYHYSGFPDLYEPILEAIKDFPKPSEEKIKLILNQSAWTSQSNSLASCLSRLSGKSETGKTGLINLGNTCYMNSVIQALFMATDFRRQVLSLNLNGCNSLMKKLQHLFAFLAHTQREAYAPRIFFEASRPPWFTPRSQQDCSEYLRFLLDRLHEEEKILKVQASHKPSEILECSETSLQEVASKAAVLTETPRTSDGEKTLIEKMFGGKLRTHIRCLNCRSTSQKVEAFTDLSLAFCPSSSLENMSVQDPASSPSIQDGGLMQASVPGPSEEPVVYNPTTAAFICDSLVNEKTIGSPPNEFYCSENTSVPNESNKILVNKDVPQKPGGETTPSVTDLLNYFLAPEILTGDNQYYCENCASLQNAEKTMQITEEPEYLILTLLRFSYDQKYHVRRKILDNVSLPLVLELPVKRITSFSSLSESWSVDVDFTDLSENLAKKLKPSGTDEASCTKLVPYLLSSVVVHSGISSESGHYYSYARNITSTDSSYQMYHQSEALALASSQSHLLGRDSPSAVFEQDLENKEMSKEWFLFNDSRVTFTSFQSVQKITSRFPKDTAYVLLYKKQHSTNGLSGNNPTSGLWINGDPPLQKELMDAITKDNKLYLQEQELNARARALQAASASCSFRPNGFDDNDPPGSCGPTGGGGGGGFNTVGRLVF
Method in brief: as §1

USP39 = biological target: T3, USP39 (UniProt Q53GS9)
T3 sequence (whole entry): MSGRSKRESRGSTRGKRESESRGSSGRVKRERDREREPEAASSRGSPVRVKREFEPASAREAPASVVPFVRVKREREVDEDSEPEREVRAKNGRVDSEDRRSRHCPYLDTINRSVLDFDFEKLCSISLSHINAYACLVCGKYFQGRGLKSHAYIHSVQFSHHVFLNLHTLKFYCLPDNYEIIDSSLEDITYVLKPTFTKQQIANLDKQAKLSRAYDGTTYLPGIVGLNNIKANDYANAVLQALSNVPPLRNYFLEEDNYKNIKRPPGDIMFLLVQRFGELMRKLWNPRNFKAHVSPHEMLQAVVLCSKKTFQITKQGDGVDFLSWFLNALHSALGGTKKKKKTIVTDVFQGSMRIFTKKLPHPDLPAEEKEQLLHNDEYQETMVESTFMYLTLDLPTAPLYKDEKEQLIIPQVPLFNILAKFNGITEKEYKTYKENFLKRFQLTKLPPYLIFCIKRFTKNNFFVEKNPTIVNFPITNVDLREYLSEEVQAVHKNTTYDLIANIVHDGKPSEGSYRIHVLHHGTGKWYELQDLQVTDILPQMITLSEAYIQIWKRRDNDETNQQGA
Method in brief: as §1

USP4 = biological target: T4, USP4 (UniProt Q13107)
T4 sequence (whole entry): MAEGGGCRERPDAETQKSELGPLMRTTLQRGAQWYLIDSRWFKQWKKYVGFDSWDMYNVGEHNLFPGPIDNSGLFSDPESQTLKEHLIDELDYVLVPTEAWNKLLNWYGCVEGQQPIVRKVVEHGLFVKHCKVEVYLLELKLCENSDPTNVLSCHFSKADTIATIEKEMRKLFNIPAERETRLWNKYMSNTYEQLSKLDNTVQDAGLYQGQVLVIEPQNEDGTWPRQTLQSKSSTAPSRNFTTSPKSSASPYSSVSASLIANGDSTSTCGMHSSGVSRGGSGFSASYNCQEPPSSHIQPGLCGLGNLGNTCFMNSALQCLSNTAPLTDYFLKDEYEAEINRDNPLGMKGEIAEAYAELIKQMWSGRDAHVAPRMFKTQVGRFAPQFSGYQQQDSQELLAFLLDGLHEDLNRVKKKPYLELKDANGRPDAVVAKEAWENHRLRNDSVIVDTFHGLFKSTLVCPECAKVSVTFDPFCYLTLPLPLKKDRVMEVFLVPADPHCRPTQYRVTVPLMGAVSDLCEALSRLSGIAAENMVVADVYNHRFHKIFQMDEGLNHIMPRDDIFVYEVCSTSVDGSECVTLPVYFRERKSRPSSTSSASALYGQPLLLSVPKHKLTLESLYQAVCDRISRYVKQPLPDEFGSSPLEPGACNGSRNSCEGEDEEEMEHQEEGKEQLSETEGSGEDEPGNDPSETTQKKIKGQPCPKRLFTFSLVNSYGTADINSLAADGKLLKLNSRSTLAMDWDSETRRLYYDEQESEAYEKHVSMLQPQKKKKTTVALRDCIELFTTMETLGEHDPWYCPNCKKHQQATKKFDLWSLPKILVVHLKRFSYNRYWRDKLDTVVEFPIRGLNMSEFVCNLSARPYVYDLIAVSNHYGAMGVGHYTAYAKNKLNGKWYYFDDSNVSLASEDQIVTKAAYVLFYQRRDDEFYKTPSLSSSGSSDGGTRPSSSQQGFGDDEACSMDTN
Method in brief: as §1

Measured: log2 ratio of Biotin-Ahx-Ub-VS probe labelling

Sequence of USP34 (Q70CQ2 whole entry, the tested form may be a part): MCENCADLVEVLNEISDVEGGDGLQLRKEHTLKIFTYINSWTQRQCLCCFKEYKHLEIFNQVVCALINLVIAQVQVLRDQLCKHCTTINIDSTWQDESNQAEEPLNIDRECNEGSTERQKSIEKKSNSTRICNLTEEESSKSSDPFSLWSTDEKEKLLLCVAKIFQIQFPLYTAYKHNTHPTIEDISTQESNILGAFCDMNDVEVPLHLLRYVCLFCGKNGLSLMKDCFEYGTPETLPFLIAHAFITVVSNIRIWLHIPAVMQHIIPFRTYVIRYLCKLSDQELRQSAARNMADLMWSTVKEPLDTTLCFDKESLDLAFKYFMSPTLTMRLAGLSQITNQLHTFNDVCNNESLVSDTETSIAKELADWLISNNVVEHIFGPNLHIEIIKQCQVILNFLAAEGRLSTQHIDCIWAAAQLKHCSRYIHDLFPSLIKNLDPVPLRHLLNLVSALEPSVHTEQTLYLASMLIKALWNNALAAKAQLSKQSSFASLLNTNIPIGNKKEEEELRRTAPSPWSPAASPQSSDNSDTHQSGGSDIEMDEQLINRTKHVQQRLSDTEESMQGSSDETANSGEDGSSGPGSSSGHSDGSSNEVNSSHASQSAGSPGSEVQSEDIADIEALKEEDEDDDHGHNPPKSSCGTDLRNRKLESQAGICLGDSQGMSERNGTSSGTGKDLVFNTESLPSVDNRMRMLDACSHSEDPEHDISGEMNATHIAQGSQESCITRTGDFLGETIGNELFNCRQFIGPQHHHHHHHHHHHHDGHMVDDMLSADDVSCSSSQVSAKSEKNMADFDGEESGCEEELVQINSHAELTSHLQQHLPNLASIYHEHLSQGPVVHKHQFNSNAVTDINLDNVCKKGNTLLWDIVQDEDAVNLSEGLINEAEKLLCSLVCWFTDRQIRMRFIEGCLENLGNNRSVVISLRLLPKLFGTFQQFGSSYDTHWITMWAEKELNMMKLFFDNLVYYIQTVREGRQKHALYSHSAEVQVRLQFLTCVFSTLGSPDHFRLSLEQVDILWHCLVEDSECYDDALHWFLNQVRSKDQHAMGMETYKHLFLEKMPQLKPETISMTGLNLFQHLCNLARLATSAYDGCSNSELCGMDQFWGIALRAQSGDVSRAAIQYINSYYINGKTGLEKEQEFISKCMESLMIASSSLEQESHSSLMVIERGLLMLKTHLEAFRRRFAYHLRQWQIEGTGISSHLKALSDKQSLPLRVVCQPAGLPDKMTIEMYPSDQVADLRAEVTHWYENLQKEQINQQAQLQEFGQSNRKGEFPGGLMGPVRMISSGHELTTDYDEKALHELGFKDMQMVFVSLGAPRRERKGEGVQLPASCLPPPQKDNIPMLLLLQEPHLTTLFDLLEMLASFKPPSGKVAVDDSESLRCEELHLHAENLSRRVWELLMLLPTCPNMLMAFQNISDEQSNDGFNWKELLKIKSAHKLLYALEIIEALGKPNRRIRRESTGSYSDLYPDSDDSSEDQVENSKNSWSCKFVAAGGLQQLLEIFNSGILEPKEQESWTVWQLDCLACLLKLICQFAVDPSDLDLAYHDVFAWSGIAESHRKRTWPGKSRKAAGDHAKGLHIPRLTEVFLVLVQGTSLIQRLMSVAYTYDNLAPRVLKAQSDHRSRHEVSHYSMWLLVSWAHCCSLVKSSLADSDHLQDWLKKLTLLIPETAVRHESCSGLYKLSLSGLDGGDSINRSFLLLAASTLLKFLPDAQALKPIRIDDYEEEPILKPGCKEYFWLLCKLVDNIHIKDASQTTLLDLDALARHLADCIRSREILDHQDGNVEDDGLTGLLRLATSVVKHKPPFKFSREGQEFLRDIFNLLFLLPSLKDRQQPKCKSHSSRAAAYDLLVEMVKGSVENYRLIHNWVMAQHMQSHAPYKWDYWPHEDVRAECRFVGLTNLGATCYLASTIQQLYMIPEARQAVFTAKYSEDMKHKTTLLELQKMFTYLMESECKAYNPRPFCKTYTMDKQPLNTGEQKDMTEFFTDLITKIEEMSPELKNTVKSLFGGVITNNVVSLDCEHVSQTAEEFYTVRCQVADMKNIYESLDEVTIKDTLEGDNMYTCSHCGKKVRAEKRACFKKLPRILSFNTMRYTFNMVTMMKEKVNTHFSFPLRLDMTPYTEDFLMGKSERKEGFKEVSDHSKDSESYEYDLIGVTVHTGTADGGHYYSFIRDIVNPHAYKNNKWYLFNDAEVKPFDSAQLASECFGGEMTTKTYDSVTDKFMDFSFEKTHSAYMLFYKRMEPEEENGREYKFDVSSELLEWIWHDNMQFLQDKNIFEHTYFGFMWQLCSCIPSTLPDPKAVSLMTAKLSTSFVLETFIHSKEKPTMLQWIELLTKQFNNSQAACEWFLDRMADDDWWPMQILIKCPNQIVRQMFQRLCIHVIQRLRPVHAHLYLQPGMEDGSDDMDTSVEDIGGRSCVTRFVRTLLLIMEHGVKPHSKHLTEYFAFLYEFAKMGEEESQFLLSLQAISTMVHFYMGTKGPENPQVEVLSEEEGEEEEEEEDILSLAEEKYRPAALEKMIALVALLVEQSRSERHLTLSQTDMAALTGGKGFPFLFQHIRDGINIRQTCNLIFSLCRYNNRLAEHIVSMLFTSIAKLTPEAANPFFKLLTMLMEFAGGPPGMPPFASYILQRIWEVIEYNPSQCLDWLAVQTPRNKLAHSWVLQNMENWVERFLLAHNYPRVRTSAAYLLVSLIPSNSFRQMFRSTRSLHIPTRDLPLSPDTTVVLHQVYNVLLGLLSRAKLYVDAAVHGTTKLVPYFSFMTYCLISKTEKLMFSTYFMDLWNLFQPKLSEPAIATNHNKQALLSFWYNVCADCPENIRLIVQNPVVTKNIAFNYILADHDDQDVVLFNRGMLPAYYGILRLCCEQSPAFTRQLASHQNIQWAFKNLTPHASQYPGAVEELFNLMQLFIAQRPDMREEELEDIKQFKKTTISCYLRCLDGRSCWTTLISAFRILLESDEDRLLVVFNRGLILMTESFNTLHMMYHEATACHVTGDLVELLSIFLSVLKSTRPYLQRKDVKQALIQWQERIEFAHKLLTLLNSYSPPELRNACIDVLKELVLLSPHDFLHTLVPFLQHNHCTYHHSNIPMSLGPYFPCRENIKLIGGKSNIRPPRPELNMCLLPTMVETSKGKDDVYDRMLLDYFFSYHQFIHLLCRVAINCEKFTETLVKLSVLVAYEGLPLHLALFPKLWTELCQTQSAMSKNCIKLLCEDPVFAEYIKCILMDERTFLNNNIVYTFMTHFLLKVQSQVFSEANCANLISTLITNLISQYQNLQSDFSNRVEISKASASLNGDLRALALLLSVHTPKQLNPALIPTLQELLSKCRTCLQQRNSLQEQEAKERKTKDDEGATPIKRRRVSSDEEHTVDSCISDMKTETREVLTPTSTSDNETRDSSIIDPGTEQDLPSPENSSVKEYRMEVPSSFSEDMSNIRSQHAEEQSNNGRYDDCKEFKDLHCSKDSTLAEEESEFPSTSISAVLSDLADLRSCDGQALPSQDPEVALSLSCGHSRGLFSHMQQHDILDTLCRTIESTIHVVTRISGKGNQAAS

CS(=O)(=O)c1ccc(NC(=O)CCl)cc1
inactive: USP34 0.0382 | USP36 0.166 | USP38 0.0532 | USP39 -0.186 | USP4 -0.0813

Source: the supplement of paper PMC11732987, “Enantioselective OTUD7B fragment discovery through chemoproteomics screening and high-throughput optimisation” (Communications Chemistry, 2025)
